According to publication PMC5540273 (PLoS ONE, 2017):

Legend:
Conditions in all cases: concentration: 1 μM, replicates: in singlicate; n = 1
ROCK1 = system: ROCK1
ROCK2 = system: ROCK2
ROS1 = system: ROS1
[1] = system: RPS6KA4(Kin.Dom.1-N-terminal)
[2] = system: RPS6KA4(Kin.Dom.2-C-terminal)
[3] = system: RPS6KA5(Kin.Dom.1-N-terminal)
[4] = system: RPS6KA5(Kin.Dom.2-C-terminal)
[5] = system: T1, RSK1(Kin.Dom.1-N-terminal)
T1 construct: gene RPS6KA1

[6] = system: T2, RSK1(Kin.Dom.2-C-terminal)
T2 construct: gene RPS6KA1

[7] = system: T3, RSK2(Kin.Dom.1-N-terminal)
T3 construct: gene RPS6KA3

[8] = system: T4, RSK2(Kin.Dom.2-C-terminal)
T4 construct: gene RPS6KA3

[9] = system: T5, RSK3(Kin.Dom.1-N-terminal)
T5 construct: gene RPS6KA2

[10] = system: T6, RSK3(Kin.Dom.2-C-terminal)
T6 construct: gene RPS6KA2

[11] = system: T7, RSK4(Kin.Dom.1-N-terminal)
T7 construct: gene RPS6KA6

[12] = system: T8, RSK4(Kin.Dom.2-C-terminal)
T8 construct: gene RPS6KA6

S6K1 = system: S6K1
SBK1 = system: SBK1
SGK2 = system: SGK2
SGK3 = system: SGK3
SGK = system: SGK
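Also: KINOMEscan kinase panel screen.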

SMILES | %Inh (ROCK1) [%] | %Inh (ROCK2) [%] | %Inh (ROS1) [%] | %Inh [1] [%] | %Inh [2] [%] | %Inh [3] [%] | %Inh [4] [%] | %Inh [5] [%] | %Inh [6] [%] | %Inh [7] [%] | %Inh [8] [%] | %Inh [9] [%] | %Inh [10] [%] | %Inh [11] [%] | %Inh [12] [%] | %Inh (S6K1) [%] | %Inh (SBK1) [%] | %Inh (SGK2) [%] | %Inh (SGK3) [%] | %Inh (SGK) [%]
COc1ccccc1CNC(=O)c1cc(C(=O)c2ccccc2C)c[nH]1 [GSK364507] | 12 | 10 | 0 | 5 | 0 | 5 | 21 | 25 | 0 | 4 | 0 | 4 | 0 | 0 | 0 | 11 | 16 | 1 | 0 | 0
O=C(Nc1ccc2c(c1)OCO2)NC1CCN(c2ccnc(Nc3ccc(F)cc3)n2)C1 (stereo not drawn) [GSK1379724] | 6 | 3 | 0 | 0 | 0 | 11 | 0 | 11 | 0 | 12 | 0 | 0 | 0 | 0 | 0 | 6 | 13 | 0 | 0 | 0
Clc1cc(Cl)cc(Nc2ccnc(Nc3cc(Cl)cc(Cl)c3)n2)c1 [GSK175726] | 4 | 0 | 37 | 0 | 0 | 8 | 9 | 1 | 26 | 0 | 7 | 0 | 4 | 13 | 22 | 0 | 9 | 0 | 13 | 3
Cc1cc(N2Cc3ccccc3C2)nc(Nc2ccc(S(=O)(=O)N3CCOCC3)cc2)n1.Cl [GSK1669917] | 0 | 0 | 18 | 5 | 0 | 0 | 0 | 0 | 17 | 0 | 0 | 0 | 7 | 0 | 1 | 2 | 16 | 0 | 9 | 0
Cc1c(Cn2ccn3c(=O)cc(N4CCOCC4)nc23)cccc1C(F)(F)F [GSK2289044] | 0 | 0 | 8 | 0 | 0 | 6 | 11 | 0 | 0 | 0 | 23 | 0 | 6 | 0 | 11 | 0 | 14 | 0 | 4 | 0
COc1cccc(-c2cc(-c3c[nH]nc3-c3ccccn3)ccn2)c1 [GW680338] | 0 | 0 | 0 | 18 | 0 | 0 | 7 | 0 | 9 | 0 | 33 | 0 | 0 | 0 | 48 | 6 | 15 | 4 | 7 | 7
O=C(Nc1n[nH]c2nc(-c3nccs3)c(Br)cc12)C1CCCC1 [SB-742609] | 10 | 0 | 0 | 7 | 0 | 0 | 0 | 14 | 0 | 11 | 0 | 0 | 0 | 0 | 1 | 19 | 12 | 0 | 0 | 7
Nc1nc(-c2nccs2)c(-c2ccnc3ccccc23)s1 [GW693542] | 14 | 18 | 0 | 20 | 0 | 20 | 0 | 20 | 0 | 0 | 88 | 0 | 0 | 0 | 50 | 0 | 9 | 0 | 6 | 0
O=C(Nc1n[nH]c2nc(-c3nccs3)c(Br)cc12)C1CC1 [SB-742251] | 36 | 24 | 0 | 0 | 0 | 0 | 11 | 9 | 0 | 11 | 0 | 19 | 0 | 0 | 2 | 6 | 1 | 12 | 0 | 0
Nc1ncnc2[nH]c(-c3ccccc3)nc12 [AH5015] | 11 | 14 | 0 | 15 | 0 | 5 | 0 | 15 | 0 | 15 | 6 | 0 | 0 | 9 | 34 | 22 | 78 | 5 | 18 | 21
O=C(Nc1ccccc1)Nc1cccc(Oc2ccc3nccn3n2)c1 | 0 | 0 | 0 | 43 | 0 | 0 | 0 | 0 | 0 | 0 | 32 | 9 | 14 | 0 | 0 | 0 | 0 | 8 | 9 | 0
COc1cc2nccc(Nc3ccc(NC(=O)c4ccc(C)cc4)c(O)c3)c2cc1OC.Cl [GW440132] | 0 | 4 | 47 | 11 | 0 | 18 | 0 | 9 | 0 | 7 | 4 | 4 | 0 | 0 | 0 | 0 | 10 | 5 | 0 | 0
O=C(O)COc1ncnc2cc(-c3ccc4[nH]ncc4c3)sc12 | 27 | 61 | 3 | 15 | 17 | 0 | 0 | 21 | 34 | 13 | 0 | 26 | 29 | 23 | 15 | 0 | 45 | 9 | 35 | 4
Cc1cccc(-c2nc(Nc3ccc4[nH]ncc4c3)c3ccccc3n2)n1 [GW857175] | 29 | 52 | 17 | 0 | 33 | 0 | 5 | 15 | 50 | 18 | 23 | 14 | 1 | 35 | 15 | 26 | 5 | 6 | 9 | 25
Cc1ccc(-c2cc(-c3c[nH]nc3-c3ccccn3)ccn2)cc1 [GW684088] | 25 | 17 | 37 | 2 | 0 | 2 | 19 | 8 | 24 | 6 | 30 | 0 | 25 | 0 | 62 | 5 | 4 | 0 | 4 | 0
COc1ccc(CNC(=O)NC2CCN(c3ccnc(Nc4cc(OC)c(OC)c(OC)c4)n3)C2)cc1 (stereo not drawn) [GSK1379748] | 20 | 31 | 29 | 0 | 0 | 0 | 21 | 0 | 1 | 3 | 15 | 0 | 21 | 0 | 5 | 0 | 0 | 0 | 0 | 0
O=C1NC(=O)C(N2CCc3ccccc32)=C1c1ccccc1Cl [SB-373598] | 4 | 0 | 22 | 41 | 0 | 7 | 10 | 0 | 14 | 65 | 2 | 0 | 1 | 3 | 6 | 0 | 69 | 2 | 3 | 0
Fc1cc(Cl)ccc1Nc1ccnc2cc(-c3ccc(CN4CCCCC4)o3)ccc12 [GW560116] | 31 | 24 | 2 | 0 | 0 | 0 | 8 | 0 | 26 | 0 | 25 | 0 | 24 | 0 | 88 | 29 | 2 | 0 | 0 | 3
Fc1cccc(COc2nnc(-c3ccc4c(c3)CCO4)o2)c1 | 0 | 0 | 0 | 0 | 30 | 0 | 9 | 0 | 43 | 0 | 35 | 0 | 22 | 0 | 8 | 0 | 0 | 0 | 0 | 0
COc1ccc(Nc2nccc(NCCNC(=O)Nc3ccccc3F)n2)cc1 [GSK1379901] | 30 | 44 | 24 | 14 | 0 | 14 | 27 | 16 | 0 | 1 | 27 | 19 | 2 | 0 | 23 | 3 | 6 | 0 | 16 | 0
Cc1ccc(NC(=O)Nc2cc(C(C)(C)C)nn2-c2ccccc2)cc1 [GSK1014915] | 15 | 0 | 9 | 9 | 0 | 25 | 38 | 16 | 1 | 19 | 0 | 18 | 11 | 0 | 44 | 10 | 7 | 8 | 0 | 0
